Data reported in PubChem BioAssay.
Results filed as inconclusive are left out. Activity calls are given as the source filed them. No cut-off is given here; in the data, nearly all actives have AC50 up to about 26 µM.

Experiment: viability loss in pontine glioma line – cell-based, SU-DIPG-XXV, MIPE5.0, CellTiter-Glo, qHTS, dose response (AID 1347065);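 note: cells exposed to compound for 48 hours before ATP readout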
Conditions: CellTiter-Glo ATP luminescence
With CCn1c(=O)c(-c2ccc(-c3cncs3)cc2Cl)cc2cnc(Nc3ccc(N4CCN(C)CC4)cc3)nc21 the AC50 was 2950 nM (active). In the case of CNC(=O)c1ccccc1Nc1nc(Nc2ccc3c(c2OC)CCC[C@@H](N2CCN(CCO)CC2)C3)ncc1Cl, the AC50 is reported as 833 nM (active). For Cn1nccc1Nc1nccc(-c2ccn([C@H](CO)c3ccc(Cl)c(F)c3)c(=O)c2)n1, the AC50 was 18600 nM (active). In the case of Fc1cccc(-n2cnc3c(NCc4nc5c(F)c(F)ccc5[nH]4)nc(N4CCOCC4)nc32)c1, the AC50 is reported as 332 nM (active). For O=C(c1ccc(Nc2nc(C3CC3)cn3c(-c4cn[nH]c4)cnc23)c(F)c1)N1CCOCC1, the AC50 was 3720 nM (active). With O=C(/C=C\n1cnc(-c2cc(C(F)(F)F)cc(C(F)(F)F)c2)n1)NNc1ccccn1 the AC50 was 5250 nM (active). In the case of O=C(NCc1ccc(S(=O)(=O)c2cccc(C(F)(F)F)c2)cc1)c1cnc2[nH]ncc2c1, the AC50 is reported as 16.6 nM (active). For O=C(Nc1ccc2[nH]nc(-c3ccncc3)c2c1)[C@@H]1CCN(CC(=O)N2CCN(c3ccc(-c4ncccn4)cc3)CC2)C1, the AC50 was 1050 nM (active). With CNC(=O)c1ccc(Nc2ncc(C(F)(F)F)c(NCc3nccnc3N(C)S(C)(=O)=O)n2)cc1 the AC50 was 3720 nM (active). With CCN(CC)CCNc1ccc(C)c2sc3ccccc3c(=O)c12 the AC50 was 16600 nM (active). For Nc1cc(C(F)(F)F)c(-c2nc(N3CCOCC3)nc(N3CCOCC3)n2)cn1, the AC50 was 742 nM (active). In the case of CC[C@@H](C)Nc1cc(C(=O)NC2CC3CC[C@@H](C2)N3c2ccc(C(=O)C3CC3)cn2)c(C)cc1C(N)=O (stereo not given in full), the AC50 is reported as 93.4 nM (active). In the case of Cn1cc(-c2ccc(S(=O)(=O)n3ccc(/C=C/C(=O)Nc4ccccc4N)c3)cc2)cn1, the AC50 is reported as 1320 nM (active). With O=c1sn(-c2cccc3ccccc23)c(=O)n1Cc1ccccc1 the AC50 was 14800 nM (active). In the case of C[C@@H]1COCCN1c1cc(=O)n2c(n1)N(Cc1cncc(Cl)c1)[C@H](C(F)(F)F)CC2, the outcome is reported as “inactive”. In the case of Cn1cncc1C(N)(c1ccc(Cl)cc1)c1ccc2c(c1)c(-c1cccc(Cl)c1)cc(=O)n2C (stereo not given), the AC50 is reported as 8330 nM (active). For CN1C(=O)[C@@H](NC(=O)c2cc(Cc3ccccc3)on2)COc2ccccc21, the outcome was “inactive”. With COC(=O)N1CC2(CC2)C[C@H](C(=O)NO)[C@H]1C(=O)N1CCN(c2ccccc2)CC1 the outcome was “inactive”. With CC#CC(=O)N1CCC[C@H]1c1nc(-c2ccc(C(=O)Nc3ccccn3)cc2)c2c(N)nccn12 the outcome was “inactive”. For CCCCN(CCCC)C(=O)CN1C[C@H](c2ccc3c(c2)OCO3)[C@@H](C(=O)O)[C@@H]1c1ccc(OC)cc1, the outcome was “inactive”. For O=C(NOCCO)c1ccc2cncn2c1Nc1ccc(I)cc1F, the AC50 was 332 nM (active). In the case of CCc1nc(C(N)=O)c(Nc2ccc(N3CCC(N4CCN(C)CC4)CC3)c(OC)c2)nc1NC1CCOCC1, the AC50 is reported as 833 nM (active). In the case of NS(=O)(=O)Oc1ccc2c3c(c(=O)oc2c1)CCCCC3, the outcome is reported as “inactive”. For Nc1ccc(/C=C/C(=O)NCc2cc3cc(-c4ccc(C(=O)N5CCC(F)(F)CC5)cc4)cc(-c4ccc(F)cc4)c3o2)cn1, the AC50 was 742 nM (active). For CN(C)C/C=C/C(=O)Nc1cccc(C(=O)Nc2cccc(Nc3ncc(Cl)c(-c4c[nH]c5ccccc45)n3)c2)c1, the AC50 was 263 nM (active). In the case of Nc1nc(N)c2nc(-c3cccc(Cl)c3)c(N)nc2n1, the AC50 is reported as 8330 nM (active).

Experiment: JHH-DIPG-1 glioma cell viability, MIPE5.0 library, CellTiter-Glo luminescence, qHTS (AID 1347067);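 note: cells exposed to compound for 48 hours before readout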
Conditions: JHH-DIPG-1 glioma viability, CellTiter-Glo ATP luminescence
With CNS(=O)(=O)Nc1nccc(Cc2c(C)c3ccc(Oc4ncccn4)cc3oc2=O)c1F the AC50 was 1050 nM (active). For CCCCCCCOc1ccc(CCC(N)(CO)CO)cc1C(F)(F)F, the AC50 was 8330 nM (active). In the case of CC1Oc2cc(cnc2N)-c2c(nn(C)c2C#N)CN(C)C(=O)c2ccc(F)cc21 (stereo not given), the outcome is reported as “inactive”. With COc1cc(C(=O)O)ccc1NC(=O)[C@@H]1N[C@@H](CC(C)(C)C)[C@](C#N)(c2ccc(Cl)cc2F)[C@H]1c1cccc(Cl)c1F the AC50 was 11800 nM (active). In the case of CC(C)c1c2cc(-c3ccnc(NC4CCC(NC5CCOCC5)CC4)n3)ccc2nn1C (stereo not given), the AC50 is reported as 417 nM (active). With CCc1cc2c(c(OCC(F)(F)F)c(C(=O)NC3CCN(C(=O)CO)CC3)n2C)c(=O)n1CC(=O)c1ccccc1 the outcome was “inactive”. With CCN(C(=O)c1ccccc1OC)c1cc2c(cc1N1CCNC[C@H]1C)n(C)c(=O)n2C the outcome was “inactive”. In the case of COc1cc(OC)cc(N2CCN(C(=O)Nc3nc4cc(F)ccc4nc3OC)CC2)c1, the AC50 is reported as 1320 nM (active). In the case of CCOC(=N)c1nc2ccc3ncnc(Nc4cc(F)c(F)cc4Cl)c3c2s1, the AC50 is reported as 14800 nM (active). For CC[C@@H](C)Nc1cc(C(=O)NC2CC3CCC(C2)N3c2ccc(C(=O)C3CC3)cn2)c(C)cc1C(N)=O (stereo not given in full), the AC50 was 209 nM (active). In the case of Cc1cc(C(=O)Nc2cc(Nc3ccc4c(/C=C/c5ccccn5)n[nH]c4c3)ccc2F)n(C)n1, the AC50 is reported as 16600 nM (active). With COc1ccc(-c2cc(C(O)C3CCCCN3)c3ccccc3n2)cc1 (stereo not given) the AC50 was 7420 nM (active). With CC(C)NC(=O)C1CCC(n2c(NC(=O)c3ccc(F)cc3)nc3ccc(CN4CCC(C(C)(C)O)CC4)cc32)CC1 (stereo not given) the outcome was “inactive”. With CCn1c(=O)c(-c2ccc(-c3cncs3)cc2Cl)cc2cnc(Nc3ccc(N4CCN(C)CC4)cc3)nc21 the AC50 was 5250 nM (active). For CNC(=O)c1ccccc1Nc1nc(Nc2ccc3c(c2OC)CCC[C@@H](N2CCN(CCO)CC2)C3)ncc1Cl, the AC50 was 5900 nM (active). For Cn1nccc1Nc1nccc(-c2ccn([C@H](CO)c3ccc(Cl)c(F)c3)c(=O)c2)n1, the AC50 was 1480 nM (active). For Fc1cccc(-n2cnc3c(NCc4nc5c(F)c(F)ccc5[nH]4)nc(N4CCOCC4)nc32)c1, the AC50 was 209 nM (active). For O=C(c1ccc(Nc2nc(C3CC3)cn3c(-c4cn[nH]c4)cnc23)c(F)c1)N1CCOCC1, the AC50 was 2630 nM (active). For O=C(/C=C\n1cnc(-c2cc(C(F)(F)F)cc(C(F)(F)F)c2)n1)NNc1ccccn1, the AC50 was 13200 nM (active). In the case of O=C(NCc1ccc(S(=O)(=O)c2cccc(C(F)(F)F)c2)cc1)c1cnc2[nH]ncc2c1, the AC50 is reported as 14.8 nM (active). In the case of O=C(Nc1ccc2[nH]nc(-c3ccncc3)c2c1)[C@@H]1CCN(CC(=O)N2CCN(c3ccc(-c4ncccn4)cc3)CC2)C1, the AC50 is reported as 525 nM (active). In the case of CNC(=O)c1ccc(Nc2ncc(C(F)(F)F)c(NCc3nccnc3N(C)S(C)(=O)=O)n2)cc1, the AC50 is reported as 4680 nM (active). In the case of CCN(CC)CCNc1ccc(C)c2sc3ccccc3c(=O)c12, the AC50 is reported as 18600 nM (active). In the case of Nc1cc(C(F)(F)F)c(-c2nc(N3CCOCC3)nc(N3CCOCC3)n2)cn1, the AC50 is reported as 2350 nM (active). With CC[C@@H](C)Nc1cc(C(=O)NC2CC3CC[C@@H](C2)N3c2ccc(C(=O)C3CC3)cn2)c(C)cc1C(N)=O (stereo not given in full) the AC50 was 148 nM (active). For Cn1cc(-c2ccc(S(=O)(=O)n3ccc(/C=C/C(=O)Nc4ccccc4N)c3)cc2)cn1, the AC50 was 1860 nM (active). In the case of O=c1sn(-c2cccc3ccccc23)c(=O)n1Cc1ccccc1, the AC50 is reported as 3720 nM (active). For C[C@@H]1COCCN1c1cc(=O)n2c(n1)N(Cc1cncc(Cl)c1)[C@H](C(F)(F)F)CC2, the outcome was “inactive”. In the case of Cn1cncc1C(N)(c1ccc(Cl)cc1)c1ccc2c(c1)c(-c1cccc(Cl)c1)cc(=O)n2C (stereo not given), the AC50 is reported as 18600 nM (active). For CN1C(=O)[C@@H](NC(=O)c2cc(Cc3ccccc3)on2)COc2ccccc21, the outcome was “inactive”. With COC(=O)N1CC2(CC2)C[C@H](C(=O)NO)[C@H]1C(=O)N1CCN(c2ccccc2)CC1 the outcome was “inactive”. With CC#CC(=O)N1CCC[C@H]1c1nc(-c2ccc(C(=O)Nc3ccccn3)cc2)c2c(N)nccn12 the outcome was “inactive”. For CCCCN(CCCC)C(=O)CN1C[C@H](c2ccc3c(c2)OCO3)[C@@H](C(=O)O)[C@@H]1c1ccc(OC)cc1, the outcome was “inactive”. With O=C(NOCCO)c1ccc2cncn2c1Nc1ccc(I)cc1F the AC50 was 105 nM (active). With CCc1nc(C(N)=O)c(Nc2ccc(N3CCC(N4CCN(C)CC4)CC3)c(OC)c2)nc1NC1CCOCC1 the AC50 was 934 nM (active). With NS(=O)(=O)Oc1ccc2c3c(c(=O)oc2c1)CCCCC3 the outcome was “inactive”. With Nc1ccc(/C=C/C(=O)NCc2cc3cc(-c4ccc(C(=O)N5CCC(F)(F)CC5)cc4)cc(-c4ccc(F)cc4)c3o2)cn1 the AC50 was 525 nM (active). With CN(C)C/C=C/C(=O)Nc1cccc(C(=O)Nc2cccc(Nc3ncc(Cl)c(-c4c[nH]c5ccccc45)n3)c2)c1 the AC50 was 468 nM (active). In the case of Nc1nc(N)c2nc(-c3cccc(Cl)c3)c(N)nc2n1, the AC50 is reported as 16600 nM (active).
